According to PubChem BioAssay (EPA / NIEHS):
The source made the active and inactive calls. Rule for the calls: active = hit-call score of the fitted dose curve at least 0.9, where 1 is the maximum; inactive = score below 0.9.

Test: ATG_M_61_CIS: Attagene CIS-FACTORIAL HepG2 Assay for M61 Transcription Factor (Internal Marker) (AID 2282937)
Settings: HepG2 Attagene CIS-FACTORIAL M61 internal marker reporter; actives raise or lower the signal
Protocol: ATG_CIS is a cell-based, multiplexed-readout assay that uses HepG2, a human liver cell line, with measurements taken at 24 hours after chemical dosing in a 24-well plate.ATG_M_61_CIS is one of 52 assay component(s) measured or calculated from the ATG_CIS assay. It is designed to make measurements of mRNA induction, a form of inducible reporter, as detected with fluorescence intensity signals by Reverse transcription polymerase chain reaction (RT-PCR) and Capillary electrophoresis technology.Data from the assay component ATG_M_61_CIS was analyzed into 1 assay endpoint. This assay endpoint, ATG_M_61_CIS, was analyzed with bidirectional fitting relative to DMSO as the negative control and baseline of activity. Using a type of inducible reporter, measures of mRNA for gain or loss-of-signal activity can be used to understand the background control at the transcription factor-level as they relate to the gene . Furthermore, this assay endpoint can be referred to as a secondary readout, because this assay has produced multiple assay endpoints where this one serves a background control function. To generalize the intended target to other relatable targets, this assay endpoint is annotated to the background measurement intended target family, where the subfamily is internal marker.
Human liver HepG2 cells are transiently transfected with multiple reporter transcription units (MRTUs) in 6-well plates using FuGene 6 reagent (Roche; 3 ml FuGene/1 mg DNA). The MRTU constructs are regulated by a cis-regulating element (promoter). […] A major difference between the CIS and TRANS system is that in CIS activities of endogenous TFs are measured, whereas the TRANS assay evaluates changes in activities of exogenous, chimeric NR-Gal4 proteins. […] At the end of 24 hour incubation, total RNA was isolated using TriZol reagent (Invitrogen). The isolated RNA is then reverse-transcribed using oligo(dT) primer and Mo-MLV reverse transcriptase (Invitrogen) with DNAse I (Ambion) treatment for 30 min. The one-tenth of the produced cDNA was amplified by PCR using Taq DNA polymerase (Invitrogen) and two reporter sequence-specific primers. The PCR products were fluorescently labeled by primer extension with 6-arboxyfluorescein (6-FAM) 5'-labeled reporter sequence-specific primer (2 min at 95 C, 20 s at 68 C and 10 min at 72 C) and these products were digested with 5U of HpaI (New England Biolabs) for 2h at 37 C. The fragments were purified using Qiaquick PCR columns (Qiagen), analyzed on an ABI 3130xL genetic analyzer (Applied Biosystems) with peak positions identified by using a set of X-rhodamine (ROX)-labeled MapMarker1000 molecular weight standards (BioVentures). The raw capillary electrophoresis data was processed using Attagraph software (Attagene).

| SMILES | outcome |
| --- | --- |
| CCOP(=S)(OCC)SCSC(C)(C)C | inactive |
| OCC(O)CO | inactive |
| c1ccc(-c2ccccc2)cc1 | inactive |
| Cc1ccccc1[N+](=O)[O-] | inactive |
| CCCCCCCCCc1ccc(O)cc1 | inactive |
| O=S(=O)(O)C(F)(F)C(F)(F)C(F)(F)C(F)(F)C(F)(F)C(F)(F)F | inactive |
| COc1ccc(O)c(C(C)(C)C)c1 | inactive |
| Cc1cccc(C)c1N | inactive |
| Cc1cccc([N+](=O)[O-])c1 | inactive |
| C1CC2OC2CC1C1CO1 (stereo not given) | inactive |
| CCCCCCCCOC(=O)c1ccccc1C(=O)OCCCCCCCC | inactive |
| CCC(C)(CC)c1cc(NC(=O)c2c(OC)cccc2OC)on1 | inactive |
| C=CC(N)=O | inactive |
| O=S(=O)(O)C(F)(F)C(F)(F)C(F)(F)C(F)(F)F | inactive |
| N#Cc1ccc(N(CC(N)=O)CC(F)(F)F)cc1C(F)(F)F | inactive |
| O=C(O)C(F)(F)C(F)(F)C(F)(F)C(F)(F)C(F)(F)C(F)(F)C(F)(F)C(F)(F)C(F)(F)F | inactive |
| O=C(O)C(F)(F)C(F)(F)C(F)(F)C(F)(F)C(F)(F)C(F)(F)C(F)(F)C(F)(F)F | inactive |
| CN(C)c1nc(=O)n(C2CCCCC2)c(=O)n1C | inactive |
| c1cc2ccc3cccc4ccc(c1)c2c34 | inactive |
| Clc1ccc(C(c2ccccc2Cl)C(Cl)(Cl)Cl)cc1 (stereo not given) | inactive |

| SMILES | outcome |
| --- | --- |
| Sc1ccccc1 | inactive |
| Oc1c(Cl)c(Cl)c(Cl)c(Cl)c1Cl | inactive |
| CC(C)(c1ccccc1)c1ccc(O)cc1 | inactive |
| O=C(NC(=O)c1cc(F)c(F)cc1Cl)Nc1cc(F)ccc1N1CCC(C(=O)O)CC1 | inactive |
| CCNc1nc(NC(C)C)nc(SC)n1 | inactive |
| CCC(=O)O[C@H]1CC[C@H]2[C@@H]3CCC4=CC(=O)CC[C@]4(C)[C@H]3CC[C@]12C | inactive |
| ClC1=C(Cl)[C@]2(Cl)[C@@H]3[C@H]4C[C@H]([C@@H]5O[C@H]45)[C@@H]3[C@@]1(Cl)C2(Cl)Cl | inactive |
| CCCN(CCC)N=O | inactive |
| Oc1ccc(Cl)cc1Cl | inactive |
| Cc1cc(-c2ccc(N)c(C)c2)ccc1N | inactive |
| Cc1cc(O)ccc1Cl | inactive |
| Nn1cnnc1 | inactive |
| C=CC(=O)NCNC(=O)C=C | inactive |
| Cc1ccccc1O | inactive |
| O=C(NC(=O)c1c(F)cccc1F)Nc1cc(Cl)c(OC(F)(F)C(F)F)c(Cl)c1 | inactive |
| ClC(Cl)=C(c1ccc(Cl)cc1)c1ccc(Cl)cc1 | inactive |
| Cc1ccc(O)c(C)c1 | inactive |
| CO/C=C(/C(=O)OC)c1ccccc1COc1cccc(C(F)(F)F)n1 | inactive |
| Clc1ccc(Cl)cc1 | inactive |
| NS(=O)(=O)C(F)(F)C(F)(F)C(F)(F)C(F)(F)C(F)(F)C(F)(F)C(F)(F)C(F)(F)F | inactive |
